Experimental data taken from PubChem BioAssay.
Calls of active or inactive are those of the source. Unless noted, the rule behind the calls is not given here.

Tests used:
[1] = tested on: XIP peptide (Xip251-270) binding; test: XIP fragment 251-270 binding compounds – biochemical, small-molecule microarray, fluorescence 635/667 nm, 0.1 µg/mL protein, primary screen (AID 1182); conditions: fluorescent protein binding, 635 nm, higher = more signal, called active from +8 up or from −8 down
XIP peptide (Xip251-270) = test: compounds binding XIP fragment 251-270 – biochemical, small-molecule microarray, fluorescence 635/667 nm, 0.5 µg/mL protein, primary screen (AID 1183); conditions: fluorescence 635 nm, higher = more signal
[2] = blood-stage malaria parasite viability loss – strain 3D7, DAPI fluorescence, 100 nL, primary screen (AID 1184);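 note: parasites grown inside human red blood cells in medium with human serum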; conditions: P. falciparum 3D7 growth, 3 d, higher = more signal
[3] = target: Homeobox protein Hox-A13 (Mus musculus) (UniProt Q62424); test: disruptors of Hoxa13 oligonucleotide interaction – biochemical, fluorescence polarization, labeled oligonucleotide, primary screen (AID 1185); conditions: Hoxa13:DNA binding, 15 min, higher = more signal, called active from +8 up or from −8 down
[4] = blockers of DNA damage checkpoint Chk1 activation – imaging, HeLa, hydroxyurea, phospho-Chk1 antibody, percent positive cells, primary screen (AID 1186); conditions: hydroxyurea-induced phospho-Chk1 immunofluorescence imaging, higher = more signal
[5] = blockers of DNA damage checkpoint Chk1 activation – imaging, HeLa, hydroxyurea, phospho-Chk1 nuclear intensity, primary screen (AID 1187); conditions: hydroxyurea-induced phospho-Chk1 immunofluorescence imaging, higher = more signal

Sequence of Homeobox protein Hox-A13 (Mus musculus) (Q62424 whole entry, looked up): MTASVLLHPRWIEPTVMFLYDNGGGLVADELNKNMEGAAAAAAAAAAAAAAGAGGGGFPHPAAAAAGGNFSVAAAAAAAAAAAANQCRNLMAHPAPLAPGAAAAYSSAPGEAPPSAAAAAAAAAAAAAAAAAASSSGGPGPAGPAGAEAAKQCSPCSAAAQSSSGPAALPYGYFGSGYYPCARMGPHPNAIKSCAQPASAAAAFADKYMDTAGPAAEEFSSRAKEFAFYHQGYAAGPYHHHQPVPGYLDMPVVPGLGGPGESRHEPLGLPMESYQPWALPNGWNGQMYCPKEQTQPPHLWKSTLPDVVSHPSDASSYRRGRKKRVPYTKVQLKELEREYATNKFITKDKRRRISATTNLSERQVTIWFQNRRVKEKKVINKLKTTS

Structure (SMILES) | composite z-score [1] | composite z-score (XIP peptide (Xip251-270)) | z-score [2] | z-score [3] | z-score [4] | z-score [5]
CN(C)C(=O)[C@@]1(CCC(=O)OC(C)(C)C)N=C(c2ccc(OCCCO)cc2)O[C@H]1c1ccccc1N=[N+]=[N-] | 1.55 (inactive) | 0.825 | -2.36 | -5.33 (inactive) | -0.146 (inactive) | -0.222 (inactive)
C=CC[C@]1(C(=O)NCC(O)CO)N=C(c2ccc(OCCCO)cc2)O[C@H]1c1ccccc1N=[N+]=[N-] (stereo partly specified) | 2.54 (inactive) | 0.159 | -2.3 | -3.71 (inactive) | -0.353 (inactive) | -0.236 (inactive)
O=C1N(CCS(=O)(=O)c2ccccc2)c2ccccc2[C@H]2OC(c3ccc(OCCCO)cc3)=N[C@@]12CCS(=O)(=O)c1ccccc1 | 2.51 (inactive) | 0.776 | -2.05 | 0.758 (inactive) | 0.109 (inactive) | 0.545 (inactive)
COCCOC(=O)N1C(=O)[C@@]2(c3ccccc31)[C@H](c1ccccc1OCCO)N1[C@H](c3ccccc3)[C@H](c3ccccc3)OC(=O)[C@H]1[C@@H]2C(=O)N1CCc2cc(OC)c(OC)cc2C1 | 0.159 (inactive) | 0.84 | -2.46 | -2.43 (inactive) | -0.453 (inactive) | -0.193 (inactive)
CC1C=C(CCCO)C=C(C(=O)OCCS(C)(=O)=O)C(C(=O)OCCS(C)(=O)=O)=CN1Cc1cccc(OC(F)(F)F)c1 (stereo unspecified) | 0.392 (inactive) | -0.0318 | -2.67 | -7.2 (inactive) | -0.0917 (inactive) | 0.397 (inactive)
CC(C)CNC(=O)[C@@]1(c2ccc([N+](=O)[O-])cc2)CC(=O)N(C(C)C)[C@@H]1c1ccc(CO)cc1 | -0.299 (inactive) | 0.131 | -0.253 | -1.21 (inactive) | -0.19 (inactive) | -0.0822 (inactive)
CCOC(=O)C1=CC[C@@H](c2ccccc2)N(S(=O)(=O)c2ccc(C)cc2)[C@H]1C=C(C)C | 0.568 (inactive) | 0.721 | -2.17 | -0.721 (inactive) | 0.213 (inactive) | 0.0493 (inactive)
Cc1ccc(S[C@]2(C(=O)NCCN3CCOCC3)CC(=O)N(C3Cc4ccccc4C3)[C@@H]2c2ccc(CO)cc2)cc1 | 0.487 (inactive) | 0.547 | -0.196 | -4.63 (inactive) | 0.672 (inactive) | 1 (inactive)
CN(C)CCCNC(=O)[C@@]1(Cc2ccccc2I)c2ccccc2C(=O)N(Cc2ccccc2Cl)[C@H]1c1ccc(CO)cc1 | 0.191 (inactive) | 0.774 | -2.21 | -0.316 (inactive) | -0.022 (inactive) | -0.461 (inactive)
O=C1O[C@H](c2ccccc2)[C@H](c2ccccc2)N2[C@H]1[C@@H](C(=O)N1CCN(c3ncccn3)CC1)[C@]1(C(=O)Nc3ccc(C#CCCO)cc31)[C@H]2c1ccccc1OCCO | 0.439 (inactive) | 0.808 | -2.19 | -1.29 (inactive) | -0.329 (inactive) | -0.529 (inactive)
O=C(NCc1ccccc1)[C@]1(Cc2ccccc2)N=C(c2ccc(OCCCO)cc2)O[C@@H]1c1ccccc1 | 0.0268 (inactive) | 0.117 | -2.18 | -2.75 (inactive) | -0.875 (inactive) | -1.17 (inactive)
O=c1c2ccc(Br)cc2nc(-c2ccccc2)n1Cc1cccc(O)c1 | 0.0521 (inactive) | 0.748 | -0.772 | -3.01 (inactive) | -0.005 (inactive) | -0.24 (inactive)
COC(=O)c1ccc(OC)c(/C=C\CC(CCc2ccccc2)OC(=O)c2ccncc2)c1 (stereo unspecified) | -0.661 (inactive) | -0.329 | -0.687 | -2.52 (inactive) | 0.0946 (inactive) | 0.459 (inactive)
COC(=O)c1ccc(OC)c(/C=C\CC(CCc2ccccc2)OC(C)=O)c1 (stereo unspecified) | -0.521 (inactive) | -0.187 | 0.522 | -1.15 (inactive) | 0.177 (inactive) | 0.453 (inactive)
[N-]=[N+]=NCc1ccccc1[C@H]1OC(c2ccc(OCCCO)cc2)=N[C@@]1(Cc1ccccc1N=[N+]=[N-])C(=O)N1CCCCC1 | 0.538 (inactive) | 0.831 | -2.15 | -0.972 (inactive) | -0.335 (inactive) | -0.35 (inactive)
COc1ccc(C(=O)Nc2ccc(CN3C(=O)[C@]4(O[C@H](CCn5cc([C@H](O)c6ccccc6)nn5)[C@@H]([Si](C)(C)c5ccc(OC)cc5)[C@@H]4C)c4ccccc43)cc2)cc1 | -0.211 (inactive) | -0.0268 | -2.7 | 0.564 (inactive) | 0.107 (inactive) | 0.168 (inactive)
CC(=O)NCCCC[C@@H]1NC(=O)[C@@H]2C[C@H](C(=O)NCCCC[N+](C)(C)C)[C@H](c3cccc(OCCO)c3)N2C1=O | 0.383 (inactive) | 0.446 | -0.102 | -2.25 (inactive) | -0.349 (inactive) | -0.317 (inactive)
CCOC(=O)C1=CCC(c2cccc(Cl)c2)O1 (stereo unspecified) | 1.62 (inactive) | 0.183 | -1.25 | -0.834 (inactive) | 0.296 (inactive) | -0.0984 (inactive)
COc1cc2c(cc1OC)CN(C(=O)[C@@H]1[C@H]3C(=O)O[C@H](c4ccccc4)[C@H](c4ccccc4)N3[C@H](c3ccc(O)cc3)[C@@]13C(=O)Nc1ccc(C#CCNC(N)=O)cc13)CC2 | 0.503 (inactive) | -0.0161 | -0.656 | -1.67 (inactive) | 0.259 (inactive) | 0.278 (inactive)
Cc1ccc(S[C@]2(C(=O)NCC(C)C)CC(=O)N(C3CCCCC3)[C@@H]2c2ccc(CO)cc2I)cc1 | 1.4 (inactive) | 0.254 | -1.82 | -3.86 (inactive) | 0.263 (inactive) | 0.746 (inactive)
O=[N+]([O-])c1ccc(C[n+]2ccc(-c3ccc(CO)cc3)cc2)o1 | 0.406 (inactive) | 0.905 | -1.29 | -3.8 (inactive) | 0.137 (inactive) | 0.657 (inactive)
